Data reported in the antibiotic and cytotoxicity screens of Wong et al. (2023).
Among all 39,000 compounds or so, about 3,300 (8.5%) were called active. Many of the other results were omitted from the sample, so actives are more common in it than they were.

What follows are compounds tested on HepG2 (assay: cytotoxicity call (relative viability < 0.9)). Conditions: 10 µM.
`COc1ccc(C(=O)NC(CO)(CO)CO)cc1OC` was tested, and the cytotoxicity call was “inactive”. With `C[C@H]1CN([C@@H](C)CO)C(=O)c2cc(NC(=O)CCN3CCOCC3)ccc2O[C@@H]1CN(C)C(=O)Nc1ccc2c(c1)OCO2` the cytotoxicity call was “inactive”. For `Cn1cnc(S(=O)(=O)N[C@@H]2CC[C@H](CC(=O)NCC3CC3)O[C@H]2CO)c1`, the cytotoxicity call was “inactive”. With `C[C@H]1CN([C@@H](C)CO)C(=O)c2c(c3ccccc3n2C)-c2ccccc2CO[C@@H]1CN(C)CC1CCCCC1` the cytotoxicity call was “active”. In the case of `COc1ccc(CN(C)C[C@@H]2OCCCC[C@H](C)Oc3ccc(NC(=O)Nc4ccc5c(c4)OCO5)cc3C(=O)N([C@@H](C)CO)C[C@@H]2C)cc1`, the cytotoxicity call is reported as “inactive”. In the case of `CCS(=O)(=O)CCn1c([N+](=O)[O-])cnc1C` [listing 1 of 2 here], the cytotoxicity call is reported as “inactive”. For `C=CC(C)(O)CCC1C(C)(O)CCC2C(C)(C)CCCC21C` (centres undefined), the cytotoxicity call was “inactive”. `CC1=C(/C=C/C(C)=C/C=C/C(C)=C/C=C/C=C(C)/C=C/C=C(C)/C=C/C2=C(C)C(=O)[C@@H](O)CC2(C)C)C(C)(C)C[C@H](O)C1=O` was tested, and the cytotoxicity call was “inactive”. With `C[C@@H]1CN([C@H](C)CO)C(=O)c2cc(NC(=O)C3CCCCC3)ccc2O[C@@H]1CN(C)Cc1ccc(-c2ccccc2)cc1` the cytotoxicity call was “active”. `COc1ccc(CN(C)C[C@H]2OCCCC[C@@H](C)Oc3ccc(NC(=O)Nc4ccccc4)cc3C(=O)N([C@@H](C)CO)C[C@H]2C)cc1` was tested, and the cytotoxicity call was “active”. With `N=C(N)Nc1nc2ccccc2[nH]1` the cytotoxicity call was “inactive”. `O=C(O)c1ccc(OC[C@@H](O)CO[C@H](COc2ccc(C(=O)O)cc2)Cn2c3ccccc3c3ccccc32)cc1` was tested, and the cytotoxicity call was “inactive”. For `C[C@@H]1CN([C@@H](C)CO)S(=O)(=O)c2ccc(C#Cc3ccncc3)cc2O[C@H]1CN(C)C(=O)C1CCCCC1`, the cytotoxicity call was “active”. With `C[C@@H]1CN([C@@H](C)CO)C(=O)Cc2cc(NC(=O)Nc3cccc4ccccc34)ccc2O[C@@H]1CN(C)CC1CCCCC1` the cytotoxicity call was “active”. With `C[C@@H]1CN([C@H](C)CO)C(=O)Cc2cc(NC(=O)C3CCCCC3)ccc2O[C@H]1CN(C)S(=O)(=O)c1cn(C)cn1` the cytotoxicity call was “inactive”. For `COc1ccc(S(=O)(=O)Nc2ccc3c(c2)CC(=O)N([C@@H](C)CO)C[C@H](C)[C@H](CN(C)S(C)(=O)=O)O3)cc1`, the cytotoxicity call was “inactive”. For `CCOC(=O)Nc1nc2ccccc2[nH]1`, the cytotoxicity call was “inactive”. With `COc1ccc(NC(=O)N(C)C[C@@H]2OCCCC[C@@H](C)Oc3ccc(NC(=O)c4ccccc4)cc3C(=O)N([C@H](C)CO)C[C@H]2C)cc1` the cytotoxicity call was “active”. With `c1cnc2c(c1)OCCN2` the cytotoxicity call was “inactive”. With `COc1ccc(S(=O)(=O)Nc2ccc3c(c2)C(=O)N([C@H](C)CO)C[C@@H](C)[C@H](CN(C)C(=O)Nc2ccc(F)cc2)OCCCC[C@H](C)O3)cc1` the cytotoxicity call was “inactive”. In the case of `CC(C)NC(=O)N(C)C[C@H]1Oc2c(NC(=O)C3CCCCC3)cccc2C(=O)N([C@H](C)CO)C[C@@H]1C`, the cytotoxicity call is reported as “inactive”. `C[C@H](CO)N1C[C@H](C)[C@@H](CN(C)C(=O)Nc2ccccc2)OCCCC[C@H](C)Oc2ccc(NC(=O)Nc3ccc(C(F)(F)F)cc3)cc2C1=O` was tested, and the cytotoxicity call was “inactive”. `Cc1ccc(N2C(=O)c3ccccc3[C@](C)(C(=O)NCCN3CCOCC3)[C@@H]2c2ccc(CO)cc2)nc1` was tested, and the cytotoxicity call was “inactive”. In the case of `CC(=O)c1cccc(S(=O)(=O)N2[C@@H]3CC[C@@H](C3)[C@H]2c2nc3cccc(OCc4ccc(F)cc4)c3[nH]2)c1`, the cytotoxicity call is reported as “inactive”. `CC(C)NC(=O)N(C)C[C@H]1Oc2c(NS(=O)(=O)c3ccc(F)cc3)cccc2C(=O)N([C@H](C)CO)C[C@@H]1C` was tested, and the cytotoxicity call was “inactive”. `C[C@@H]1CN([C@H](C)CO)C(=O)Cc2cc(NC(=O)Nc3ccc4c(c3)OCO4)ccc2O[C@H]1CN(C)Cc1ccc(Cl)c(Cl)c1` was tested, and the cytotoxicity call was “inactive”. For `COc1ccc(CN(C)C[C@H]2OCCCC[C@H](C)Oc3ccc(NC(=O)Nc4ccc(F)cc4)cc3C(=O)N([C@H](C)CO)C[C@@H]2C)cc1`, the cytotoxicity call was “inactive”. For `Cc1ncc(NC(=O)c2ccc(CN3CCN(C)CC3)c(C(F)(F)F)c2)cc1Nc1nccc(-c2cccnc2)n1`, the cytotoxicity call was “active”. `C[C@@H]1CN([C@@H](C)CO)C(=O)c2cc(NC(=O)Nc3ccc(F)cc3)ccc2O[C@@H]1CN(C)CC1CCCCC1` was tested, and the cytotoxicity call was “inactive”. With `CC1C=CC=CC=CC=CC=CC=CC=CC(OC2OC(C)C(O)C(N)C2O)CC(O)C(C(=O)O)C(O)CC(=O)CC(O)CC(O)CC(O)CC(=O)CCCC(=O)CC(=O)OC1C(C)CC(C)C(O)CC(=O)c1ccc(N)cc1` (centres undefined) the cytotoxicity call was “active”. With `COc1ccc(CN(C)C[C@@H]2OCCCC[C@@H](C)Oc3ccc(NC(=O)Nc4ccc(F)cc4)cc3C(=O)N([C@@H](C)CO)C[C@H]2C)cc1` the cytotoxicity call was “active”. For `COc1ccc(S(=O)(=O)N[C@H]2C=C[C@@H](CC(=O)NCCc3ccncc3)O[C@@H]2CO)cc1`, the cytotoxicity call was “inactive”. `COc1ccc(S(=O)(=O)N(C)C[C@H]2Oc3ccc(NS(=O)(=O)c4ccccc4)cc3C(=O)N([C@@H](C)CO)C[C@H]2C)cc1` was tested, and the cytotoxicity call was “inactive”. `COc1cccc(S(=O)(=O)N(C)C[C@H]2Oc3ncc(C#CCN(C)C)cc3C(=O)N([C@H](C)CO)C[C@@H]2C)c1` was tested, and the cytotoxicity call was “inactive”. `COc1ccc(NC(=O)Nc2ccc3c(c2)CC(=O)N([C@@H](C)CO)C[C@H](C)[C@H](CN(C)C(=O)Nc2ccc(C(F)(F)F)cc2)O3)cc1` was tested, and the cytotoxicity call was “active”. For `C[C@@H]1CCCCO[C@@H](CN(C)Cc2ccc(C(F)(F)F)cc2)[C@@H](C)CN([C@@H](C)CO)C(=O)c2cc(NC(=O)Nc3ccccc3)ccc2O1`, the cytotoxicity call was “inactive”. For `NC(=CS(=O)(=O)Cc1ccc(F)cc1)NO`, the cytotoxicity call was “active”. `CN(C)Cc1ccc(O)c(CN(C)C)n1` was tested, and the cytotoxicity call was “inactive”. With `CC(C)NC(=O)N(C)C[C@@H]1Oc2ccc(NC(=O)CCCN(C)C)cc2C(=O)N([C@H](C)CO)C[C@@H]1C` the cytotoxicity call was “inactive”. In the case of `COc1ccc(NC(=O)Nc2ccc3c(c2)C(=O)N([C@H](C)CO)C[C@@H](C)[C@@H](CN(C)C(=O)Cc2ccccc2)OCCCC[C@H](C)O3)cc1`, the cytotoxicity call is reported as “inactive”. `C[C@@H]1CN([C@H](C)CO)C(=O)c2cccc(NS(=O)(=O)c3ccc(F)cc3)c2O[C@H]1CN(C)S(=O)(=O)c1ccc(F)cc1` was tested, and the cytotoxicity call was “inactive”. With `C[C@H](CO)N1C[C@H](C)[C@H](CN(C)C(=O)Nc2ccc3c(c2)OCO3)Oc2cc(C#Cc3ccncc3)ccc2S1(=O)=O` the cytotoxicity call was “inactive”. For `C[C@@H]1CCCCO[C@@H](CN(C)Cc2ccccc2)[C@@H](C)CN([C@H](C)CO)C(=O)c2cc(NC(=O)c3ccccc3)ccc2O1`, the cytotoxicity call was “inactive”. In the case of `COc1ccc(CN(C)C[C@H]2OCCCC[C@@H](C)Oc3ccc(NC(=O)c4ccncc4)cc3C(=O)N([C@@H](C)CO)C[C@@H]2C)cc1`, the cytotoxicity call is reported as “inactive”. For `CCN(CC)CCNC(C(=O)OCCC(C)C)c1ccccc1.Cl.Cl` (centres undefined), the cytotoxicity call was “inactive”. In the case of `Cc1noc(C)c1S(=O)(=O)Nc1ccc2c(c1)C(=O)N([C@@H](C)CO)C[C@H](C)[C@@H](CN(C)C(=O)Nc1ccccc1)O2`, the cytotoxicity call is reported as “inactive”. For `COc1cccc(C(=O)Nc2ccc3c(c2)C(=O)N(C)[C@@H]2CC[C@@H](CC(=O)NCC(F)(F)F)O[C@H]2CO3)c1`, the cytotoxicity call was “inactive”. With `O/N=C1\CCCCc2c1[nH]c1ccc(C3CCCCC3)cc21` the cytotoxicity call was “inactive”. For `CN(C)CC(=O)Nc1ccc2c(c1)C(=O)N(C)[C@H]1CC[C@H](CC(=O)Nc3cccc(Cl)c3)O[C@@H]1CO2`, the cytotoxicity call was “inactive”. With `C[C@H]1CN([C@@H](C)CO)C(=O)c2cc(Br)cnc2O[C@@H]1CN(C)S(=O)(=O)c1ccccc1` the cytotoxicity call was “inactive”. `C[C@H]1CN([C@@H](C)CO)S(=O)(=O)c2ccc(C#Cc3ccccc3)cc2O[C@@H]1CN(C)C(=O)CN(C)C` was tested, and the cytotoxicity call was “inactive”. With `Cc1cc(C)c(NC(=O)[C@@H](N)Cc2ccccc2)c(Cl)c1` the cytotoxicity call was “active”. For `C[C@H]1CN([C@@H](C)CO)C(=O)Cc2cc(NC(=O)Nc3ccc(C#N)cc3)ccc2O[C@H]1CN(C)S(=O)(=O)c1ccc(Oc2ccccc2)cc1`, the cytotoxicity call was “inactive”. For `C[C@@H]1CN([C@H](C)CO)C(=O)Cc2cc(NC(=O)Cn3cnnn3)ccc2O[C@H]1CN(C)S(=O)(=O)c1ccc(F)cc1`, the cytotoxicity call was “inactive”. With `C[C@H]1CN([C@@H](C)CO)C(=O)c2cc(NC(=O)c3ccncc3)ccc2O[C@H]1CN(C)S(=O)(=O)c1cccs1` the cytotoxicity call was “inactive”. For `C[C@@H]1CCCCO[C@@H](CN(C)C(=O)Nc2ccc3c(c2)OCO3)[C@@H](C)CN([C@H](C)CO)C(=O)c2cc(NC(=O)Nc3ccccc3)ccc2O1`, the cytotoxicity call was “inactive”. In the case of `O=C(Nc1cc(C(F)(F)F)cc(C(F)(F)F)c1)Nc1c(Br)cc(Br)cc1-c1nn[nH]n1`, the cytotoxicity call is reported as “inactive”. For `C[C@H]1CN([C@@H](C)CO)C(=O)c2cc(NC(=O)Nc3ccc(C(F)(F)F)cc3)ccc2O[C@@H]1CN(C)Cc1ccc(Oc2ccccc2)cc1`, the cytotoxicity call was “inactive”. In the case of `C[C@@H]1CCCCO[C@@H](CN(C)CC2CC2)[C@@H](C)CN([C@H](C)CO)C(=O)c2cc(NS(C)(=O)=O)ccc2O1`, the cytotoxicity call is reported as “inactive”. For `NCC(=O)NC1CCCCC1`, the cytotoxicity call was “inactive”. With `C[C@@H]1CCCCO[C@@H](CN(C)Cc2ccc(C(F)(F)F)cc2)[C@H](C)CN([C@H](C)CO)C(=O)c2cc(NS(=O)(=O)c3ccccc3)ccc2O1` the cytotoxicity call was “inactive”. For `Cc1noc(C)c1S(=O)(=O)Nc1ccc2c(c1)C(=O)N([C@H](C)CO)C[C@H](C)[C@@H](CN(C)Cc1ccc(C(=O)Nc3ccccc3N)cc1)OCCCC[C@@H](C)O2`, the cytotoxicity call was “active”. `CNc1cc(=O)n(C)c(=O)n1C` was tested, and the cytotoxicity call was “inactive”. For `CC(C)=CCCC(C)=CCOc1ccc2ccc(=O)oc2c1`, the cytotoxicity call was “inactive”. For `C[C@@H]1CN([C@@H](C)CO)C(=O)c2cccc(NC(=O)NC3CCCCC3)c2O[C@@H]1CN(C)C(=O)Nc1ccc(C(F)(F)F)cc1`, the cytotoxicity call was “inactive”. With `C=CCC[C@H](Cc1ccc(F)cc1)C(=O)OC[C@@H]1CCCN1C(=O)[C@H](CC=C)CC(=O)N(CCO)Cc1ccccc1` the cytotoxicity call was “inactive”. With `COc1ccc(CN(C)C[C@H]2Oc3ccc(NC(=O)CCCCCC(=O)Nc4ccccc4N)cc3C(=O)N([C@H](C)CO)C[C@H]2C)cc1` the cytotoxicity call was “inactive”. `CCS(=O)(=O)CCn1c([N+](=O)[O-])cnc1C` [listing 2 of 2 here] was tested, and the cytotoxicity call was “active”. For `Cc1ccc(S(=O)(=O)N(C)C[C@H]2Oc3c(NC(=O)c4ccncc4)cccc3C(=O)N([C@H](C)CO)C[C@@H]2C)cc1`, the cytotoxicity call was “inactive”.
